For one compound, residual activity results are on record in ChEMBL document CHEMBL2218924, “A broad activity screen in support of a chemogenomic map for kinase signalling research and drug discovery” (Biochem J, 2013).

Test [1] addresses T1, Serine/threonine-protein kinase TBK1 (Homo sapiens) (UniProt Q9UHD2).
T1 sequence (whole entry): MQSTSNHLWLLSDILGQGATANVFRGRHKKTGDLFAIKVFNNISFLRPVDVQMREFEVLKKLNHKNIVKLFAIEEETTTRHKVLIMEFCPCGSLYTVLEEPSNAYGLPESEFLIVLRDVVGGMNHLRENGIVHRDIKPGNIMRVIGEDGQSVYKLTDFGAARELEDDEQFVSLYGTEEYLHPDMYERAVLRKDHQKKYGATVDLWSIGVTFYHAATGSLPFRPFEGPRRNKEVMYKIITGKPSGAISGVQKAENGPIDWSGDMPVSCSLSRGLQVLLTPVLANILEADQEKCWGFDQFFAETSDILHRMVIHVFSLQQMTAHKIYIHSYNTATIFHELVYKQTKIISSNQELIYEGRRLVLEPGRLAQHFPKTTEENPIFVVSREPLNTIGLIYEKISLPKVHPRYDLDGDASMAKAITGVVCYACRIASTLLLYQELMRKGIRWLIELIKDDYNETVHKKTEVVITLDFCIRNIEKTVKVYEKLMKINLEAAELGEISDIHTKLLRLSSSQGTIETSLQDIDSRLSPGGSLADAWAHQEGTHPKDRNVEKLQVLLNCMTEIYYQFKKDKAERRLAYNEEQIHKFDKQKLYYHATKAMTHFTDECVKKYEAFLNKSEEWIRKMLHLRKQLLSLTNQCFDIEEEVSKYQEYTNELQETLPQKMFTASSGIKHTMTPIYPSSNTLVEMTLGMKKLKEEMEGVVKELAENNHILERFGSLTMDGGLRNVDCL
Conditions: at 10 µM.

For test [2], the target named is T2, TGF-beta receptor type-1 (Homo sapiens) (UniProt P36897).
T2 sequence (whole entry): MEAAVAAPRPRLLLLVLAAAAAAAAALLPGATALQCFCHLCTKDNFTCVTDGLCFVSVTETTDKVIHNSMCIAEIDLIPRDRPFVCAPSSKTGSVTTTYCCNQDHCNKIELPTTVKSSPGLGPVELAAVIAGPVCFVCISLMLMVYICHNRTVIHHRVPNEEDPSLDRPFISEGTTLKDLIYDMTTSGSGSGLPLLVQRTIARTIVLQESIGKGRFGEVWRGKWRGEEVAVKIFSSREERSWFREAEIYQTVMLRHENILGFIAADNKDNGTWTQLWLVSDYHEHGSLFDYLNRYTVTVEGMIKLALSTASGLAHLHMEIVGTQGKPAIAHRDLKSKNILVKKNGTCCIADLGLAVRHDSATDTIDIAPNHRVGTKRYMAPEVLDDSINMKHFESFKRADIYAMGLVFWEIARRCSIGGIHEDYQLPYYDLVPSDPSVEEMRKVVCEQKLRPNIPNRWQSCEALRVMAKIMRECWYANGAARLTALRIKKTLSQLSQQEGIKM
The following applies: at 1 µM.

The target of test [3] is T2, TGF-beta receptor type-1 (Homo sapiens). Conditions: at 10 µM.
Test [4] has as its target Insulin-like growth factor 1 receptor (Homo sapiens) (UniProt P08069). The following applies: at 1 µM.
The target is the same in test [5]. The following applies: at 10 µM.
The target in test [6] is T3, Inhibitor of nuclear factor kappa-B kinase subunit alpha (Homo sapiens) (UniProt O15111).
T3 sequence (whole entry): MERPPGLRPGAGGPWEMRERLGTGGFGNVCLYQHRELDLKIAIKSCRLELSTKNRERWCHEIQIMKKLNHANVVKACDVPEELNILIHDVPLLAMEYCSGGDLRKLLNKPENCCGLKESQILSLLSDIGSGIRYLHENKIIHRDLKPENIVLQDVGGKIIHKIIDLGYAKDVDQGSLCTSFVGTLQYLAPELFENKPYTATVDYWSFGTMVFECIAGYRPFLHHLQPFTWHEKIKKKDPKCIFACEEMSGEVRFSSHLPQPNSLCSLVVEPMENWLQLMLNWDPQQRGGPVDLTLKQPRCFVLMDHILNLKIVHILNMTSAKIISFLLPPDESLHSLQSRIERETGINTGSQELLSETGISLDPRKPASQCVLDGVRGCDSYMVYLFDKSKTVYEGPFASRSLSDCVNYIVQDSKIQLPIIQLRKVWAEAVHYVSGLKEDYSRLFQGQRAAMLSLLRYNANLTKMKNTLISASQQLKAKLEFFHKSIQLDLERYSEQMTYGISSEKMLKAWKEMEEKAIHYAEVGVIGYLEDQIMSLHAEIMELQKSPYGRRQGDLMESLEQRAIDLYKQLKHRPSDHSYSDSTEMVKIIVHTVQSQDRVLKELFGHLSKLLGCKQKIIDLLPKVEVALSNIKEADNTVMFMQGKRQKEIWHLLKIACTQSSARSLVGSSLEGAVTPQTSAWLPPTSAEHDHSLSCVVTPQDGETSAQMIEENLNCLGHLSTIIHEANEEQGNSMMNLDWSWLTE
The following applies: at 1 µM.

Test [7] has as its target T3, Inhibitor of nuclear factor kappa-B kinase subunit alpha (Homo sapiens). Conditions: at 10 µM.
Test [8] addresses T4, Inhibitor of nuclear factor kappa-B kinase subunit beta (Homo sapiens) (UniProt O14920).
T4 sequence (whole entry): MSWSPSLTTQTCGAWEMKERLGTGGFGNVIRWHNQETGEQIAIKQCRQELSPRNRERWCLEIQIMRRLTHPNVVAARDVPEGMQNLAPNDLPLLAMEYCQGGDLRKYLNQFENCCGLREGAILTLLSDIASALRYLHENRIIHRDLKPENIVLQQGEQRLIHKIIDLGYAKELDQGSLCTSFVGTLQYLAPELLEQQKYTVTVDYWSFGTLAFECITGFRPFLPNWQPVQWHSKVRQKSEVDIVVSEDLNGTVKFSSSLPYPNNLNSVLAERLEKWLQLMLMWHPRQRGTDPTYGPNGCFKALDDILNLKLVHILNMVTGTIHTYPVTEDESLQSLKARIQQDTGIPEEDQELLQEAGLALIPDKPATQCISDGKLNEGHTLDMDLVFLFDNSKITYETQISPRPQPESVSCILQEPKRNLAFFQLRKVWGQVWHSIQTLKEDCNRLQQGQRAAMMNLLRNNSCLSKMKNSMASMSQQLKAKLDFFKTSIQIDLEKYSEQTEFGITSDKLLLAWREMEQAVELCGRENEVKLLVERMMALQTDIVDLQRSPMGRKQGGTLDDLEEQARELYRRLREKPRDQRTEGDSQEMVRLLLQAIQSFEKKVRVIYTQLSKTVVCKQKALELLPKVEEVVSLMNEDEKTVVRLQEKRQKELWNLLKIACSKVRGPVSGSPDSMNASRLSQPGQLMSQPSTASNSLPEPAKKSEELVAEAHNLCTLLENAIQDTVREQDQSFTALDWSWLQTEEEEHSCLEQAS
Conditions: at 1 µM.

Test [9] addresses T4, Inhibitor of nuclear factor kappa-B kinase subunit beta (Homo sapiens). The following applies: at 10 µM.
Test [10] addresses Insulin receptor (Homo sapiens) (UniProt P06213). Conditions: at 1 µM.

Insulin-like growth factor 1 receptor (Homo sapiens), sequence (P08069 31-736 limits assumed): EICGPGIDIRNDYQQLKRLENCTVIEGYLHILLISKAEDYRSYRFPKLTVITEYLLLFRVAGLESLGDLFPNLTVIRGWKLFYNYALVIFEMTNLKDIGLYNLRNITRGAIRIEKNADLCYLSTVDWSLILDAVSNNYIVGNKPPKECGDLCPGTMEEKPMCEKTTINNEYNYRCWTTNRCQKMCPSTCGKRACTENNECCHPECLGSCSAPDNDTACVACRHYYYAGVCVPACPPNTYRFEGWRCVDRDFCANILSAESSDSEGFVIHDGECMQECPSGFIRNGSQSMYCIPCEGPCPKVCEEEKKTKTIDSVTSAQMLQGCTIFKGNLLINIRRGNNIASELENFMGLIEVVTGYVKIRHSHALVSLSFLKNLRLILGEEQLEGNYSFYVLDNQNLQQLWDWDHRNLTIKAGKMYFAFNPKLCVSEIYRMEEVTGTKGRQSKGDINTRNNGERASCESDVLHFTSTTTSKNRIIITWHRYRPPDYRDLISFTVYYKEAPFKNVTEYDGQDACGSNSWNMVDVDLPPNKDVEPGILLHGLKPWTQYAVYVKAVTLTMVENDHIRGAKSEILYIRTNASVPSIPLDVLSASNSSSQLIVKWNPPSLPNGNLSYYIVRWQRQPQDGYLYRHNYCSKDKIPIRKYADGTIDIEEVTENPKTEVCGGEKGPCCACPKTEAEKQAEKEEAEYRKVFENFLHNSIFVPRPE
Insulin-like growth factor 1 receptor (Homo sapiens), sequence (P08069 741-1367 limits assumed): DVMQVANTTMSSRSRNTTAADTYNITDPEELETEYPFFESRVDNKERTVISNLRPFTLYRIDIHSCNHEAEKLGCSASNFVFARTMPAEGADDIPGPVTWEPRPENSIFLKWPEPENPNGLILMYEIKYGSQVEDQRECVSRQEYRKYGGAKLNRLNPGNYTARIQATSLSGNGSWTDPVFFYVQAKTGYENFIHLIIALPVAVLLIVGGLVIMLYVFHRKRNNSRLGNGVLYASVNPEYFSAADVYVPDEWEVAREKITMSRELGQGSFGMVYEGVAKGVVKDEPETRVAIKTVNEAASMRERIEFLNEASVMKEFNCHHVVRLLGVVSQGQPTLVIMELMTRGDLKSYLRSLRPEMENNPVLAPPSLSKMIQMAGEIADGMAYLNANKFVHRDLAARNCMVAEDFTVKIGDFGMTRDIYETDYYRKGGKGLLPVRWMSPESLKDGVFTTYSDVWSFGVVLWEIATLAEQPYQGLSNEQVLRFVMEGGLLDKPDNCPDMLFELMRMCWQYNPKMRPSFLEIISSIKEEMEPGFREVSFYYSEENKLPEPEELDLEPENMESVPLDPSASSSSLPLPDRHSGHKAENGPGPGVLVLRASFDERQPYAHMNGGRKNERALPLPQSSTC
Insulin receptor (Homo sapiens), sequence (P06213 28-758 limits assumed): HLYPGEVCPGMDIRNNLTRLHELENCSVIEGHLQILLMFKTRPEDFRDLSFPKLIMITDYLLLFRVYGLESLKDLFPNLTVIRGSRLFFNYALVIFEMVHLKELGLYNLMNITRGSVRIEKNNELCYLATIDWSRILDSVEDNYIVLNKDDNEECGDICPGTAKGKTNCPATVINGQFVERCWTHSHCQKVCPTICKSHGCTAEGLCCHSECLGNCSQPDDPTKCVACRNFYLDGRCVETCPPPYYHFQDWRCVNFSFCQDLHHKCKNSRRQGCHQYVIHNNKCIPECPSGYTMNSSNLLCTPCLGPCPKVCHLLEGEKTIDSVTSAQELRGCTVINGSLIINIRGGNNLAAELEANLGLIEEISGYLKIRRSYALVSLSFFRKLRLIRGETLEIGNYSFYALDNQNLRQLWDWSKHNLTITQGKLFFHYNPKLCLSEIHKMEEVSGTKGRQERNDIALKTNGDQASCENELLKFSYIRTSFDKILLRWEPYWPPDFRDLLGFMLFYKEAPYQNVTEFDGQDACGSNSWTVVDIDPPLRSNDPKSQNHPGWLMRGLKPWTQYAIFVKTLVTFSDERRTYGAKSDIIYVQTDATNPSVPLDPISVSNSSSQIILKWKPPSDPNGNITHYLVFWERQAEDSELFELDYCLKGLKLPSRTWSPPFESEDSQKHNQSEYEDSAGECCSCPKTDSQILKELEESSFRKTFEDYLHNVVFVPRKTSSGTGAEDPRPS
Insulin receptor (Homo sapiens), sequence (P06213 763-1382 limits assumed): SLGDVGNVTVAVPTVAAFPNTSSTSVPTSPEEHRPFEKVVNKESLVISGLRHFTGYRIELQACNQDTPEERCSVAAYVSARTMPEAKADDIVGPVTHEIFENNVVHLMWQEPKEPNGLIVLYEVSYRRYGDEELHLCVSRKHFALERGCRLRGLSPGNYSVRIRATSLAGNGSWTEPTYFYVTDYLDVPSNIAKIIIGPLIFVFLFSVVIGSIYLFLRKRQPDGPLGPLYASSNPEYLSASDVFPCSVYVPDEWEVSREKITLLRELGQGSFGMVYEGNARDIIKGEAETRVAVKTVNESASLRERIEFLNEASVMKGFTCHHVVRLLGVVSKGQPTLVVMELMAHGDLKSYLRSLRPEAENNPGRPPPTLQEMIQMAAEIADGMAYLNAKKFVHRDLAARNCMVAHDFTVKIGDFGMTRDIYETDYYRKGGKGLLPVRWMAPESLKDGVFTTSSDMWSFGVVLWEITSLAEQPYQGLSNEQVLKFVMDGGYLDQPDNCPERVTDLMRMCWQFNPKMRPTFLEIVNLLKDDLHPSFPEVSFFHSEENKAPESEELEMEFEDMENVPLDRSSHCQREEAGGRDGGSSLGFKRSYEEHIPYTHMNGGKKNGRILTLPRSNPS

`CC[n+]1c(/C=C/N(C)c2ccccc2)n(-c2ccccc2)c2ccc(-c3nc4ccccc4s3)cc21`: the residual activity in test [1] is 68%; in test [2], 80%; in test [3] it was 102%; in [4], 97%; in test [5], 86%; in test [6], 92%. The residual activity in [7] came out at 93%; in [8] it was 105%; in test [9], 102%; in test [10] it was 107%.
